Growth data for 20 compounds are collected here from PubChem BioAssay (NCI).

Compounds without any hit were thinned out: in the full panel of roughly 83,000, 20% have a hit.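 How to read the values: 0–100, growth inhibition (40 = 60% inhibited); 0, no net growth; -100 to 0, cell death (-40 = 40% of starting cells died; -100 = all dead).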 Unmarked numbers belong to inactive results. Calls of active or inactive are those of the source. Rule for the calls: active = growth percent below 10; inactive = the rest.

Some test systems named below: NCI-H226 lung; NCI-H322M lung; HOP-62 NSCLC; NCI-H460 lung; HOP-92 NSCLC; NCI-H522 lung; A549/ATCC NSCLC; 786-0 renal; COLO 205 colon.
Common to all, as to experiment: NCI-60 one-dose screen, 48 h (100 = growth as untreated, 0 = no growth, -100 = all killed)
Conditions in all cases: 10 µM unless noted

Take `O=C(CCCCC1CCSS1)Nc1ncnc2n[nH]c(-c3ccc(Oc4ccccc4)cc3)c12` (configuration not stated): the growth in the experiment with NCI-H226 lung was 94.2%; with NCI-H322M lung, 79.5%; with HOP-62 NSCLC, 65.6%; in the experiment with NCI-H460 lung it was 2.83% (active); in the experiment with HOP-92 NSCLC it was 97.9%; in the experiment with NCI-H522 lung, 70.3%. In addition, the growth was 37% in the experiment with A549/ATCC NSCLC, 117% in the experiment with 786-0 renal and 88.9% with COLO 205 colon.
Regarding `C=CCc1c(O)c(C(=O)/C=C/c2ccc(Cl)cc2)c(OC)c2ccoc12`, the growth with NCI-H226 lung was 28.7%; in the experiment on NCI-H322M lung, 75.8%; in the experiment with HOP-62 NSCLC it was 85.4%; in the experiment with NCI-H460 lung, 49.8%; with HOP-92 NSCLC, 48.6%; in the experiment with NCI-H522 lung it was 35.7%. The growth was 47.3% in the experiment with A549/ATCC NSCLC, 78% in the experiment on 786-0 renal and 73.7% with COLO 205 colon.
Consider `Cc1cc(N)c2cc(NC(=O)/C=C\c3ccccc3Cl)ccc2n1`, for which the growth in the experiment on NCI-H226 lung was -70.7% (active); with NCI-H322M lung it was -83.3% (active); with HOP-62 NSCLC it was -71.5% (active); in the experiment with NCI-H460 lung it was -78.3% (active); in the experiment with HOP-92 NSCLC, -69.5% (active); in the experiment on NCI-H522 lung it was -70.7% (active). Also, the growth is -43.5% (active) with A549/ATCC NSCLC, -81.3% (active) in the experiment with 786-0 renal and -65.9% (active) with COLO 205 colon.
Consider `CC1=C(C(=O)OC(C)C)C(c2ccc3c(c2)OCO3)NC(=S)N1` (configuration not stated), for which the growth in the experiment on NCI-H226 lung was 84.1%; in the experiment on NCI-H322M lung it was 108%; with HOP-62 NSCLC, 119%; in the experiment with NCI-H460 lung, 110%; in the experiment on HOP-92 NSCLC, 96.6%; in the experiment with NCI-H522 lung, 86.4%. Besides, the growth in the experiment on A549/ATCC NSCLC was 104%; in the experiment on 786-0 renal, 104%; in the experiment on COLO 205 colon, 123%.
On to `C/C(=C(/c1ccc(Cl)cc1)c1ccc(OCCN2CCCC2)cc1)c1ccc(Cl)cc1`, for which the growth with NCI-H226 lung was 107%; with NCI-H322M lung, 92.9%; with HOP-62 NSCLC it was 104%; with NCI-H460 lung, 70.6%; in the experiment with HOP-92 NSCLC it was 69.5%; in the experiment with NCI-H522 lung, 88.8%. Further, the results for the growth in the experiment on A549/ATCC NSCLC, with 786-0 renal and with COLO 205 colon were 63.4%, 82.7% and 48.5%, respectively.
With `CCOc1nc(-c2ccccc2)cc2c(O)c(C(=O)NN)[nH]c(=O)c12`, the growth in the experiment on NCI-H226 lung was 105%; in the experiment on NCI-H322M lung, 104%; in the experiment with HOP-62 NSCLC, 123%; with NCI-H460 lung it was 86.1%; in the experiment with HOP-92 NSCLC, 93.2%; with NCI-H522 lung, 88.5%. The growth with A549/ATCC NSCLC was 103%; with 786-0 renal, 97.3%.
Regarding `CC/C(=C(/c1ccc(Cl)cc1)c1ccc(OCCN2CCCC2)cc1)c1ccc(OC)cc1`, the growth was 89% with NCI-H226 lung; 92.6% in the experiment with HOP-62 NSCLC; 37.6% with NCI-H460 lung; 67% with HOP-92 NSCLC; 82.7% in the experiment on NCI-H522 lung; 61.9% with A549/ATCC NSCLC. Besides, the figures for the growth in the experiment on 786-0 renal and with COLO 205 colon were 71.9% and 64.7%, respectively.
For `COCCNC(=O)c1ccc(-c2nc3ccc4[nH]ncc4c3c3c2CCCC3)cc1`, the growth in the experiment on NCI-H226 lung is 50.7%; in the experiment on NCI-H322M lung it was 29.1%; in the experiment with HOP-62 NSCLC, 40.1%; in the experiment on NCI-H460 lung, 27.1%; in the experiment on HOP-92 NSCLC it was 56.8%; in the experiment on NCI-H522 lung it was 30.6%. Moreover, the growth with A549/ATCC NSCLC is 30.4%; with 786-0 renal, 31.7%; in the experiment with COLO 205 colon, 27.7%.
Take `COc1cc2c(c(OC)c1OC)-c1ccc(OC)c(=O)cc1[C@@H](NC(=O)CCl)CC2`: the growth in the experiment with NCI-H226 lung is 12.5%; in the experiment with NCI-H322M lung it was 52.1%; with HOP-62 NSCLC, 40.4%; in the experiment on NCI-H460 lung, -5.39% (active); with HOP-92 NSCLC, 10%; in the experiment with NCI-H522 lung, -27.4% (active). The growth with A549/ATCC NSCLC is 13%; with 786-0 renal it was 14.6%.
As to `Nc1nc(=S)c2ncn(C3OC(COP(=O)(O)O)C(O)C3O)c2[nH]1` (configuration not stated), the growth is 32.8% with NCI-H226 lung; 53.2% with NCI-H322M lung; 20.1% in the experiment with HOP-62 NSCLC; 8.01% (active) with NCI-H460 lung; 33.4% with HOP-92 NSCLC; -3.01% (active) with NCI-H522 lung. The values for the growth with A549/ATCC NSCLC, in the experiment with 786-0 renal and in the experiment on COLO 205 colon were 32.9%, 22.9% and 24.7%, respectively.
Turning to `O=C(Cn1c(=O)sc2ccccc21)NNS(=O)(=O)c1ccccc1[N+](=O)[O-]`, the growth in the experiment on NCI-H226 lung was 101%; with NCI-H322M lung, 104%; in the experiment with HOP-62 NSCLC, 108%; in the experiment on NCI-H460 lung, 108%; in the experiment on HOP-92 NSCLC, 104%; in the experiment on NCI-H522 lung it was 88.5%. In addition, the growth in the experiment with A549/ATCC NSCLC was 103%; in the experiment with 786-0 renal it was 104%; in the experiment on COLO 205 colon it was 110%.
Regarding `Cc1ccc(C(C(N)=O)C(C(N)=O)c2ccccc2)cc1` (configuration not stated), the growth in the experiment on NCI-H226 lung is 109%; in the experiment on NCI-H322M lung it was 121%; in the experiment with HOP-62 NSCLC, 111%; with NCI-H460 lung, 112%; with HOP-92 NSCLC, 99.5%; with NCI-H522 lung, 102%. The results for the growth in the experiment with A549/ATCC NSCLC, in the experiment on 786-0 renal and in the experiment with COLO 205 colon were 95.3%, 102% and 115%, respectively.
`CCN(CC)c1ccc(/C=C/C(=O)c2ccc(Nc3nc(Nc4ccccc4)nc(Nc4ccccc4)n3)cc2)cc1`: the growth in the experiment with NCI-H226 lung was 63.8%; in the experiment with NCI-H322M lung, 62.4%; in the experiment on HOP-62 NSCLC it was 50.8%; in the experiment with NCI-H460 lung, 24.8%; in the experiment on HOP-92 NSCLC, 24.2%; in the experiment on NCI-H522 lung it was 46.8%. Moreover, the growth was 37.6% in the experiment on A549/ATCC NSCLC, 61.8% in the experiment on 786-0 renal and 27.9% in the experiment with COLO 205 colon.
Consider `COc1cc(-c2nc3cc(Cl)c(Cl)cc3[nH]2)ccc1OCC(=O)N=Nc1c(O)[nH]c2ccc([N+](=O)[O-])cc12`, for which the growth is 92.9% in the experiment with NCI-H226 lung; 112% in the experiment on NCI-H322M lung; 88.7% in the experiment with HOP-62 NSCLC; 102% in the experiment on NCI-H460 lung; 84.2% with HOP-92 NSCLC; 89.6% in the experiment with NCI-H522 lung. The results for the growth with A549/ATCC NSCLC, in the experiment with 786-0 renal and with COLO 205 colon were 114%, 92.1% and 78.5%, respectively.
As to `COc1ccccc1NC(=O)Cn1cc(CN2CCN(c3ccnc4cc(Cl)ccc34)CC2)nn1`, the growth is 84.7% with NCI-H226 lung; 95.1% with NCI-H322M lung; 86.2% in the experiment with HOP-62 NSCLC; 96.3% with NCI-H460 lung; 61.8% with HOP-92 NSCLC; 86.8% with NCI-H522 lung. For the same compound, the growth in the experiment on A549/ATCC NSCLC was 91%; in the experiment on 786-0 renal, 99%; with COLO 205 colon it was 101%.
Consider `N#Cc1c(-c2ccc(Cl)cc2)nc(SCC(=O)NC2=NN=C(c3ccccc3)CS2)[nH]c1=O`, for which the growth was 106% with NCI-H226 lung; 89.7% in the experiment on NCI-H322M lung; 68.9% in the experiment with HOP-62 NSCLC; 110% in the experiment on NCI-H460 lung; 58.2% in the experiment with HOP-92 NSCLC; 66.4% in the experiment on NCI-H522 lung. Besides, the growth is 90.6% with A549/ATCC NSCLC, 93% with 786-0 renal and 80.7% in the experiment with COLO 205 colon.
Turning to `O=[N+]([O-])c1ccc(S(=O)(=O)N2CCN(C3=NS(=O)(=O)c4ccccc4N3c3ccccc3)CC2)cc1`, the growth in the experiment on NCI-H226 lung is 104%; in the experiment on NCI-H322M lung, 99.6%; in the experiment on HOP-62 NSCLC, 99.7%; in the experiment on NCI-H460 lung, 115%; with HOP-92 NSCLC, -0.794% (active); in the experiment with NCI-H522 lung it was 94.5%. In addition, the growth with A549/ATCC NSCLC is 96.3%; in the experiment with 786-0 renal it was 96.7%; in the experiment on COLO 205 colon it was 117%.
As to `CC[C@@H](C(=O)[C@@H](C)[C@@H](O)[C@H](C)[C@@H]1O[C@@H]([C@@H](CC)C(=O)NCCc2ccc(F)cc2)CC[C@@H]1C)C1O[C@]2(C=CC(=O)[C@]3(CC[C@@](C)([C@H]4CC[C@](O)(CC)[C@H](C)O4)O3)O2)[C@H](C)C[C@@H]1C` (some centres not stated), the growth in the experiment on NCI-H226 lung was 24.2%; in the experiment with NCI-H322M lung it was 76.7%; with HOP-62 NSCLC, 36%; in the experiment with NCI-H460 lung, 35%; with HOP-92 NSCLC, -0.474% (active); with NCI-H522 lung, 33.3%. Moreover, the growth in the experiment with A549/ATCC NSCLC was 20.3%; in the experiment on 786-0 renal it was 50.3%; in the experiment with COLO 205 colon, 29.5%.
In the case of `C=C(C)[C@@H]1CC[C@]2(C)[C@H](CC=C3[C@@H]4[C@H](C)[C@@H](C)CC[C@]4(CO)CC[C@]32C)[C@@]1(C)CCCN`, the growth in the experiment with NCI-H226 lung is 84.5%; in the experiment on NCI-H322M lung it was 43.7%; with HOP-62 NSCLC it was -63.1% (active); with NCI-H460 lung, -81.9% (active); in the experiment with HOP-92 NSCLC, 4.6% (active); in the experiment with NCI-H522 lung, -41.8% (active). In addition, the growth was -31.6% (active) in the experiment on A549/ATCC NSCLC, 39.3% in the experiment with 786-0 renal and -57.2% (active) with COLO 205 colon.
Consider `COc1cccc(NC(=O)Cn2cc(CN3CCN(c4ccnc5cc(Cl)ccc45)CC3)nn2)c1`, for which the growth is 81.6% in the experiment with NCI-H226 lung; 91.2% in the experiment on NCI-H322M lung; 71.6% with HOP-62 NSCLC; 97.5% in the experiment on NCI-H460 lung; 41.2% in the experiment on HOP-92 NSCLC; 80.6% with NCI-H522 lung. The growth in the experiment with A549/ATCC NSCLC was 87.9%; in the experiment with 786-0 renal, 99.2%; in the experiment on COLO 205 colon, 112%.
